According to PubChem BioAssay AID1721 (National Center for Advancing Translational Sciences (NCATS), 2009):
In all, about 290,000 compounds went through this assay and about 1,100 (0.38%) were called active. Many of the other results were omitted from the sample, so actives are more common in it than they were. Unmarked numbers belong to inactive results. Calls come from the whole dose curve; as a rule, active = well fitted inhibition curve with a large enough effect; inconclusive = small, poorly fitted or top-dose-only effect, or another doubt; inactive = no such curve, though single readings can be large or run the other way.

Target: Pyruvate kinase (Leishmania mexicana) (UniProt Q27686)
Sequence (Q27686 whole entry, looked up): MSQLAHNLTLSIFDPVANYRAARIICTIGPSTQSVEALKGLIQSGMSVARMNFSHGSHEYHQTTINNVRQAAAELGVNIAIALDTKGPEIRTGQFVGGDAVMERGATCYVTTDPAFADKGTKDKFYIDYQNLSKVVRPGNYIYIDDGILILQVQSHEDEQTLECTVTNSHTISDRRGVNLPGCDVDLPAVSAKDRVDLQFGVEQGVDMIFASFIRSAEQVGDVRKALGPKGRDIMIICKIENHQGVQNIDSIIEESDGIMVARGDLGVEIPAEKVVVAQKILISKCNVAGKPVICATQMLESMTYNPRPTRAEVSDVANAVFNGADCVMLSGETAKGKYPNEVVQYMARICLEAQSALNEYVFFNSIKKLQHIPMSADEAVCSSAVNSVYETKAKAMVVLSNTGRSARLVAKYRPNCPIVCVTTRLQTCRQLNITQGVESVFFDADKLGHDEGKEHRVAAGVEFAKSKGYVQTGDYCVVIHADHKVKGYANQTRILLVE
Assay: qHTS Assay for Inhibitors of Leishmania Mexicana Pyruvate Kinase (LmPK)
Conditions: purified LmPK, Kinase-Glo ATP luminescence, 1 h; series mostly up to 57.5 µM; activity change, negative = inhibition: at the top concentration
From the text: NIH Chemical Genomics Center [NCGC] Malcolm Walkinshaw, Hugh Morgan, Linda Gilmore University of Edinburgh, UK MLPCN Grant: 1 R03 MH085697-01 NCGC Assay Overview: Pyruvate kinase (L. Mexicana) (LmPK) enzyme was supplied as a highly purified (>95% pure) sulphate-free preparation from University of Edinburgh, UK and assayed for its ability to generate ATP from ADP using phosphoenolpyruvate (PEP) as a substrate. ATP generation was detected in a coupled reaction by luciferase-mediated luminescence, an ATP-dependent process. […] The enzyme was assayed at an intermediate level of activity to screen for both inhibitors and activators.
NCGC Assay Protocol Summary: Three uL of enzyme mix (kept on ice) in assay buffer (50 mM Imidazole pH7.2, 50 mM KCl, 7 mM MgCl2, 0.01% Tween 20, 0.05% BSA) containing PEP (0.5 mM final concentration) and LmPK (0.1 nM final concentration) was dispensed into white solid bottom 1,536 well microtiter plates. 23 nL of compound were delivered by a pin tool and 1 uL of ADP mix in assay buffer (r.t; 0.1 mM final ADP concentration) was added. Plates were incubated at room temperature for 1 hour. Two uL of detection mix (Kinase-Glo, Promega; at 4 degree Celsius protected from light) was added and luminescence read by a ViewLux (Perkin Elmer) at 1 second exposure/plate. Data were normalized to the uninhibited and AC100 inhibition (no enzyme). To monitor activation, the first column contained a five-fold concentration of LmPK (0.5 nM).
% is set by controls: 0 for no effect and ±100 for the full control effect; potency is the fitted concentration of half-maximal effect.

Row | SMILES | activity change, negative = inhibition | Potency
1 | Cc1ccc(CN2CCN(c3ncccn3)CC2)c(C)c1 | -4.47% | –
2 | c1ccc(Cc2ccc(OCCn3ccnc3)cc2)cc1 | -2.41% | –
3 | O=C1CSC(c2ccccc2)N1c1nc(-c2ccc(Cl)cc2Cl)cs1 (stereo not drawn) | 3.75% | –
4 | CN(Cc1nc2ccccc2s1)C(=O)c1ccc(F)cc1 | -3.18% | –
5 | COc1ccc(C2=NOC3(CC(=O)N(c4ccc(C)cc4)C3=O)C2)cc1 (stereo not drawn) | 1.45% | –
6 | CCOc1ccc(N/C=C/C(=O)c2ccccc2)cc1 | -1.4% | –
7 | CCOc1ccccc1NS(=O)(=O)c1cc2c3c(c1)C(C)C(=O)N3CCC2 (stereo not drawn) | 6.52% | –
8 | O=C(CN1CCCCCC1)Nc1c(Cl)cc(Cl)cc1Cl | -2.33% | –
9 | Cc1ccc(-c2nc3ccccc3[nH]2)cc1N | – | 15.8 µM (active)
10 | CC(C)(C)C1C/C(=C/c2ccco2)C(=O)/C(=C/c2ccco2)C1 (stereo not drawn) | 2.93% | –
11 | CC(=O)N(C1=C(Cl)C(=O)c2ccccc2C1=O)c1ccc(C(=O)O)cc1 | – | 4.47 µM (active)
12 | Cc1cc(C)c(OCC(=O)N(Cc2cccs2)C2CCS(=O)(=O)C2)c(C)c1 (stereo not drawn) | 0.0184% | –
13 | CC(C)[C@H](NC(=O)N1CCn2c1nc1ccccc12)C(=O)NCc1ccc2c(c1)OCO2 | 9.8% | –
14 | CSc1cccc(NC(=S)N(C(C)C)C(C)c2ccccn2)c1 (stereo not drawn) | 7.92% | –
15 | CCn1c(SCC(=O)NC2CC2)nnc1-c1ccccc1OC | 3.59% | –
16 | COc1ccc(OC)c(-n2c(-c3ccn[nH]3)n[nH]c2=S)c1 | – | 20 µM (active)
17 | CC(C)(C)c1ccc(Cn2nnc3c(=O)[nH]c(C4CCCN(C(=O)c5ccco5)C4)nc32)cc1 (stereo not drawn) | 4.01% | –
18 | O=C1Nc2ccc(Br)cc2/C1=N/N=C/C1=C(N2CCOCC2)C(=C\c2ccccc2)/CC1 | – | 14.1 µM (active)
19 | N=c1oc2ccccc2cc1C(=O)NCc1ccccc1 | -5.29% | –
20 | COc1cccc(CNC(=O)C2CCCN(S(=O)(=O)N3CC(C)CC(C)C3)C2)c1 (stereo not drawn) | 2.71% | –
21 | COc1ccc(OCc2n[nH]c(=S)n2N)cc1 | 1.04% | –
22 | C[C@H]1Cc2c(COc3ccccc3)nc3c(c2CO1)CN(C(=O)NCc1ccco1)CC3 | 4.14% [at 11.5 µM] | –
23 | CC1CC(C)CN(CCOc2cccc3ccccc23)C1 (stereo not drawn) | 0.618% | –

Row | SMILES | activity change, negative = inhibition | Potency
24 | COc1ccc(CCNCc2c(-c3ccccc3)n(C)c3ccccc23)cc1 | -1.5% | –
25 | COC(=O)C1=C(C(=O)OC)[C@@H]2Nc3ccccc3[C@@]23C[C@@H](C(=O)OC)N(S(=O)(=O)c2ccc([N+](=O)[O-])cc2)C3=N1 | -0.378% [at 11.5 µM] | –
26 | Cc1cc(NC(=O)c2ccc(F)cc2)ccc1NC(=O)c1ccco1 | -5.75% | –
27 | Cc1nonc1C(=O)N/N=C/c1ccc(O)cc1 | – | 8.91 µM (active)
28 | COc1cccc(C(=O)c2cc3ccc(O)cc3oc2=O)c1 | – | 14.1 µM (active)
29 | C=CCNc1nc(N)c([N+](=O)[O-])c(NC2CCCCC2)n1 | 1.29% | –
30 | COC(=O)c1ccc2c(C(C)(C)O)c(C(C)(C)O)[nH]c2c1 | -3.67% | –
31 | C[C@H]1Cc2c(-c3ccccc3)nc3c(c2CO1)CN(S(=O)(=O)c1ccc(Cl)c2nonc12)CC3 | 1.27% [at 11.5 µM] | –
32 | O=c1c2ccccc2nc(-c2ccco2)n1-c1ccc(Br)cn1 | -1.19% | –
33 | COc1ccc(Br)cc1C(=O)NC(=S)Nc1cc(-c2nc3ccccc3[nH]2)ccc1C | -0.276% | –
34 | CCC1CCCCN1CCCNC(=O)c1cc2c(Cl)nc3ccccc3c2s1 (stereo not drawn) | -3.62% | –
35 | COc1ccccc1CN1CCNC(=O)C1CC(=O)N(C)CC1CCOCC1 (stereo not drawn) | 7.5% | –
36 | COc1ccc(C(=O)NC2CC(C)(C)NC(C)(C)C2)cc1OC | 3.08% | –
37 | O=C(Nc1nnc(C2=COCCO2)o1)c1ccc([N+](=O)[O-])s1 | -1.89% | –
38 | C=CCN1c2ccccc2[C@]23C[C@@H](C(=O)OC)N(S(=O)(=O)c4ccc([N+](=O)[O-])cc4)C2=NC(C(=O)OC)=C(C(=O)OC)[C@H]13 | -3.12% [at 11.5 µM] | –
39 | COc1ccc(C(=O)O/N=C(\N)c2ccccn2)cc1[N+](=O)[O-] | 4.73% | –
40 | COc1cccc(NC(=O)COc2cc(C)cc3oc(=O)cc(C)c23)c1 | -1.3% | –
41 | Cc1cc(-c2n[nH]c(=S)n2-c2ccc(C)c(C)c2)no1 | -17.2% | –
42 | CCn1c(CSCc2c(Cl)cccc2Cl)n[nH]c1=S | – | 15.8 µM (active)
43 | COc1cc2c(C(=O)N(C)c3cc(Cl)ccc3OC)cn(C)c(=O)c2cc1OC | 1.4% | –
44 | COc1ccc(Cc2nc(-c3ccccn3)no2)cc1OC | 2.13% | –
45 | COc1ccc(-c2ccc(OC(=O)NC3CCS(=O)(=O)C3)cc2)cc1 (stereo not drawn) | 1.14% | –
46 | C[C@H](NC(=O)C1CCN(S(=O)(=O)c2ccccc2)CC1)C(=O)NCc1ccccc1 | 7.11% | –

Row | SMILES | activity change, negative = inhibition | Potency
47 | COCCc1nn2c(=O)cc(COC(=O)c3cc(OC)c(OC)c(OC)c3)nc2s1 | 4.84% | –
48 | O=C(O)C1CCCN1C1=NS(=O)(=O)c2ccccc21 (stereo not drawn) | -0.501% | –
49 | c1ccc(-c2cc(-c3ccccc3)[nH]n2)cc1 | 0.475% | –
50 | CCCCc1nc2cc(C(=O)N3CCCCC3CCO)ccc2o1 (stereo not drawn) | -5.27% | –
51 | O=C(Nc1nnc(C2CC2)s1)c1ccccn1 | – | 25.1 µM (active)
52 | COc1ccc(-c2cn3cccnc3n2)cc1 | -19.6% | –
53 | CN(C)N1C(N)=C(C#N)C(c2ccc(Br)cc2)C2=C1CCCC2=O (stereo not drawn) | -1.06% | –
54 | C=CCOc1ccc(C(=O)Nc2ccccc2C(=O)N2CCCC2)cc1 | 3.25% | –
55 | N#C/C(=C\C1=C(N2CCOCC2)C(=C\c2ccccc2)/CC1)C(=O)Nc1ccccc1F | -21.5% | –
56 | N/C(=N\OC(=O)c1ccc([N+](=O)[O-])cc1)c1ccccn1 | – | 5.01 µM (active)
57 | S=c1[nH]nc(-c2ccc(Cl)cc2)n1CC1CCCO1 (stereo not drawn) | -19.2% | –
58 | Cc1cc(C2=NNC(=Nc3ccc(S(=O)(=O)N4CCOCC4)cc3)SC2)c(C)n1CC1CCCO1 (stereo not drawn) | -17.2% | –
59 | CC(=O)Nc1ccc(NC(=O)CN2C(=O)COc3ccc(S(=O)(=O)N4CCCCC4)cc32)cc1 | -9.76% | –
60 | COc1ccc(-n2ncc3c2CC(C)(C)CC3NC(=O)CCc2c(C)noc2C)cc1 (stereo not drawn) | -2.13% | –
61 | Cn1cc([N+](=O)[O-])c(C(=O)Nc2ccc3c(c2)OCCO3)n1 | – | 14.1 µM (active)
62 | O=C(O)CCN=C1CCc2ccccc2N1 | -0.35% | –
63 | Cc1ccc(NS(=O)(=O)c2c(C)[nH]c(C)c2C(=O)N2CCCCC2)c(C)c1 | 3.83% | –
64 | O=c1[nH]c2ccccc2n2c(-c3ccccc3)nnc12 | – | 3.16 µM (active)
65 | COc1cc(SC)ccc1C(=O)Nc1nc(C)cs1 | – | 10 µM (active)
66 | COc1ccc(C(=O)C[n+]2ccc(N)c(C)c2C)cc1 | – | 7.94 µM (active)
67 | O=C(c1cc(-c2ccc(O)cc2)on1)N1CCOCC1 | -7.59% | –
68 | COc1cc(C(=O)N/C(=C\c2cn(C)c3ccccc23)C(=O)N2CCOCC2)cc(OC)c1OC | -3.61% | –
